Laboratory results reported in the supplement of paper PMC10338343.
± gives the standard deviation.

Experiments:
[1] = tested on: MILI (PIWIL2) piRISC loaded with piRNA #1 (26 nt); assay: pre-steady-state target cleavage rate (min^-1); guide: piRNA #1 5'p-UGAGGUAGUAGGUUGUAUAGUAUCCA; higher = faster piRNA-guided slicing of the target; settings: auxiliary factor: 500 nM mouse GTSF1
How it was run: (§1)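 In Cleave-'n-Seq, a transcribed, DNA-blocked target RNA library (0.1 nM) was combined with 1 nM active affinity-purified piRISC bearing one synthetic guide, with or without 500 nM GTSF1 partner protein. Reactions ran in HEPES–potassium acetate buffer at 33 °C for 0–8 or 0–960 min. Uncleaved targets were sequenced and normalised to depth and to weakly complementary targets, three trials were pooled, and k3 was capped at 0.0001 min^-1. The pre-steady-state cleavage rate was obtained by fitting a burst-and-steady-state model.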

[2] = tested on: EfPiwi piRISC loaded with piRNA #1 (26 nt); assay: pre-steady-state target cleavage rate (min^-1); auxiliary factor: 500 nM Ephydatia muelleri Gtsf1; guide: piRNA #1 5'p-UGAGGUAGUAGGUUGUAUAGUAUCCA; MIWI and MILI are mouse PIWI proteins and EfPiwi is from a freshwater sponge; tags in brackets are library labels; higher = faster piRNA-guided slicing of the target
How it was run: as §1

Row | Sequence | pre-steady-state target cleavage rate [1] | pre-steady-state target cleavage rate [2]
1 | GGAGACCUUAGUAUAGAACCUACUACCUCA | 0.0876 ± 0.013 | 
2 | GGAGACCUAUCUAUACAACCUACUGACCUCA | 0.066 ± 0.012 | 
3 | GGAGACCUAUGUAAACAACCUACUACCUGA | 0.00535 ± 0.0019 | 
4 | GGAGACCUAUCUAUACAUCCUAGUACCUCA | 0.0489 ± 0.012 | 
5 | GGAGACCUAUGAUAUCAUCCUACAACCUCA | 0.00348 ± 0.003 | 
6 | GGAGACCUAUGUAUUCAACGUACUACCUCA | 0.00676 ± 0.0018 | 
7 | GGAGACGAAACUAUACAACCUAGUACCUCA | 0.0663 ± 0.021 | 
8 | GGAGACCUAACUUUACUACCUACUACCUCA | 0.0581 ± 0.013 | 
9 | GGAGACCUAUGAUAUGUUCCUACUACCAUCA | < 0.0001 | 
10 | GGAGACCAUACAAUACAACCUACAACCUCA | 0.136 ± 0.014 | 
11 | GGAGACCUAUGUAUACAACCUACUCACCUCA | 0.0823 ± 0.015 | 
12 | GGAGACCUAUCAAUACAACCUACUACCUGA | 0.0265 ± 0.0091 | 
13 | GGAGACCUUACUAUAGAAGCUACUACCUCA | 0.134 ± 0.015 | 
14 | GGAGACCUAUGAUAUGAACCUACUACCCCA | < 0.0001 | < 0.0001
15 | GGAGAGGAUACAUUACAACCUACUACCUCA | 0.148 ± 0.012 | 0.007 ± 0.0035
16 | GGAGACCUAUGUAUACAACCUACUACCUGA | 0.0463 ± 0.008 | 
17 | GGAGACCUAUGAAUACAACCUGCUACCUCA | 0.00274 ± 0.0027 | 
18 | GGAGAGGAUACAAUACAACCUACUACCACA | 0.146 ± 0.015 | 0.00265 ± 0.0022
19 | GGAGACCAAACUAUUCAACCUACUACCUCA | 0.217 ± 0.047 | 0.00445 ± 0.004
20 | GGAGACCUAUGACUACAACCUACUACCUCA | 0.00416 ± 0.0019 | 
21 | GGAGACCAUACUAUACAAGCUACUACGUCA | 0.139 ± 0.022 | 0.00359 ± 0.0023
22 | GGAGAGGAUACUAUACAUGCUACUACCUCA | 0.0905 ± 0.01 | 0.0065 ± 0.0032
23 | GGAGACCAUACUAUACAACCUACAACCUCA | 0.189 ± 0.024 | 0.00489 ± 0.0019
